Results filed as inconclusive are left out. A number with no mark means an inactive call. Active and inactive are the calls of the source. Calls come from the whole dose curve; as a rule, active = well fitted inhibition curve with a large enough effect; inconclusive = small, poorly fitted or top-dose-only effect; inactive = no such curve, though single readings can be large or run the other way.
Assay: BET inhibitor-based combinations targeting novel dependencies in MECOM-rearranged (r) AML: OCI-AML3 cell line (AID 2202232); note: nearly all actives have a fitted effect of over 35% in size
Conditions: CellTiter-Glo luminescence, 48 h; Potency: OCI-AML3 viability; series mostly up to 46 µM; viability (% of control): at the top concentration
Text: Ecotropic viral insertion site 1 (EVI1) is located on chromosome 3q26.2 as part of the MECOM (MDS and EVI1 complex) locus. Under normal hematopoiesis, EVI1 is a regulator of hematopoietic stem cell maintenance and self-renewal and EVI1 levels decrease as the cells differentiate. In approximately 5-10% of de novo acute myeloid leukemia (AML) EVI1 is aberrantly expressed, including Chromosomal inv(3)(q21;q26.2) or t(3;3)(q21;q26.2) alterations (MECOM-r) that account for about 50% of AML with EVI1 overexpression 31. AMLs with high levels of EVI1 have a poor prognosis and an overall survival time averaging between 10-14 months. EVI1 overexpression confers resistance in leukemia cells, highlighting the need to develop new targeted therapies for EVI1 overexpressing AMLs.
Here, we performed an unbiased chemical drug screening by evaluating the single agent activity of a collection of 2,480 oncology-focused, approved and investigational drugs (NCATS Mechanism Interrogation Plates, MIPE v5.0) against a panel of seven AML cell lines. These included four MECOM-r cell-lines (AML-191, AML-194, UCSD-AML1 and HNT-34) and three non-MECOM-r AMLs (MV4-11, OCI-AML3 and SET-2). Exploiting the mechanistic redundancy built in the library, we identified target-level sensitivities in MECOM-r AML cells and relative activity as compared to other AML subtypes.
A collection of 2480 mechanistically annotated dugs (MIPE v5.0) was used to screen four 3q26.2 rearranged AML cell lines and three non-3q26.2 rearranged AML cell lines. This library purposely exploits redundancy by including multiple inhibitors of key onco-targets, while simultaneously encompassing mechanistic diversity, targeting more than 800 distinct mechanisms of action. Briefly, cells were seeded in 5 uL of growth media using a Multidrop Combi dispenser into 1536 well white polystyrene tissue culture treated plates (Corning) at a density of 500cells/well. For each cell-line, for each of the 2480 drugs in MIPE v5.0 library, an 11-point dose curve was generated via a 1536 pin-tool. Plates were incubated for 48 hr at standard incubator conditions, covered by a stainless steel gasketed lid to prevent evaporation. Cell viability was determined by luminescence based, Cell Titer Glo assay (Promega). In detail, 3 uL of Cell Titer Glo were added to each well and plates were incubated at room temperature for 15 min with a stainless-steel lid in place. Luminescence readings were taken using a Viewlux (PerkinElmer) with a 2 s exposure time per plate. Compound dose-response curves were normalized to DMSO and empty well controls on each plate. Quantitative drug activity data from dose-response curves was determined utilizing area Under the Curve (AUC) and Z-transformed AUC (Z-AUC, a mean-centering transformation applied to each individual cell-line screened).
Potency is the fitted concentration of half-maximal effect.

Structure (SMILES)	Potency	viability (% of control)
Nc1ccc(C(=O)c2cc3c(ccc4ccccc43)[nH]2)cc1	6.79 µM (active)	–
C=CCNc1c(O)cc2c(O)c1C[C@@H](C)C[C@H](OC)[C@H](O)[C@@H](C)/C=C(/C)[C@H](OC(N)=O)[C@@H](OC)/C=C\C=C(\C)C(=O)N2	0.742 µM (active)	–
N#CC(c1ccnc(NCCc2cccnc2)n1)c1nc2ccccc2s1 (stereo not given)	18.6 µM (active)	–
Cc1cc2cc(Oc3ccnc(Nc4cccc(CS(=O)(=O)NCCN(C)C)c4)n3)ccc2[nH]1	20.9 µM (active)	–
CC(C)c1ccc(Cn2ccc3c4c(N)nc(NC5CC5)nc4ccc32)cc1	1.48 µM (active)	–
COc1ccc(OC)c(-c2nnc3ccc(-c4ccc(OC)c(O[C@@H]5CCOC5)c4)nn23)c1	4.17 µM (active)	–
Cn1cc(-c2cnn3c(N)c(Br)c(C4CCCNC4)nc23)cn1 (stereo not given)	10.5 µM (active)	–
N#C/C(=C1/Nc2ccccc2S1)c1ccnc(OCc2ccc(CN3CCOCC3)cc2)n1	14.8 µM (active)	–
COCCOC(=O)C1=C(C)NC2=C(C(=O)CC(c3ccccc3OC)C2)C1c1cccc(O)c1 (stereo not given)	7.42 µM (active)	–
COC1CC(C(=O)c2ccc3c(N)ncc(-c4ccc(-c5cnn(C)c5)cc4)c3n2)C1 (stereo not given)	8.33 µM (active)	–
Cc1cnc(Nc2ccc(F)cc2Cl)nc1-c1c[nH]c(C(=O)NC(CO)c2cccc(Cl)c2)c1 (stereo not given)	4.68 µM (active)	–
Cc1[nH]c2ccccc2c1CCNCc1ccc(/C=C/C(=O)NO)cc1	0.0661 µM (active)	–
CCO[C@@H]1OC(=O)C[C@@H]1NC(=O)[C@@H]1CCCN2C(=O)CC[C@H](NC(=O)c3nccc4ccccc34)C(=O)N12	–	127%
O=C(NC1CC1)c1cccc(-c2ccc3c(NC(=O)C4CC4)n[nH]c3c2)c1	10.5 µM (active)	–
Cc1cc(O)cc2c1[C@]1(C)CC[C@H]3C(C)(C)CCC[C@]3(C)[C@H]1C2	–	14.4% [at 5.12 µM]
CC(C)(c1ccc(OCC(O)CO)cc1)c1ccc(OCC(O)CCl)cc1 (stereo not given)	–	70.9%
CO[C@H]1/C=C/O[C@@]2(C)Oc3c(C)c(O)c4c(O)c(c5c(nc6cc(C)ccn65)c4c3C2=O)NC(=O)/C(C)=C\C=C\[C@H](C)[C@H](O)[C@@H](C)[C@@H](O)[C@@H](C)[C@H](OC(C)=O)[C@@H]1C	–	88.5%
Cc1nc2ccc(CN(C)c3ccc(C(=O)N[C@@H](CCC(=O)O)C(=O)O)s3)cc2c(=O)[nH]1	0.0468 µM (active)	–
CC(C)Oc1ccc(C(=O)N[C@H](CNC(=O)CN(C)C)Cc2ccc(-c3cn4cccc([C@H](C)O)c4n3)cc2)cc1Cl	0.263 µM (active)	–
CCCN(CCC)C(=O)C1=Cc2ccc(-c3ccc(C(=O)N4CCCC4)cc3)cc2N=C(N)C1	16.6 µM (active)	–

Structure (SMILES)	Potency	viability (% of control)
COc1ccc(S(=O)(=O)N2CCc3cccc(-c4ccncc4)c32)cc1	1.05 µM (active)	–
O=C(Nc1ncc(SCCN2CCCC2)s1)[C@]1(c2ccc(S(=O)(=O)C3CC3)cc2)C[C@H]1C1CCCCC1	20.9 µM (active)	–
COc1ccc(-c2ccc3c(N4CCOC[C@@H]4C)nc(N4CCOC[C@@H]4C)nc3n2)cc1CO	0.148 µM (active)	–
CCCCCCCCCCCC(CC1OC(=O)C1CCCCCC)OC(=O)C(CC(C)C)NC=O (stereo not given)	–	71.6%
C[C@@H]1C(=O)OC2[C@H](O)[C@]34[C@H]5C[C@@H](C(C)(C)C)[C@]36[C@@H](OC(=O)[C@@H]6O)O[C@@]4(C(=O)O5)[C@]21O (stereo not given in full)	–	137%
CN(C)CCN(C)C(=O)c1ccc(NC(=O)Nc2ccc(-c3nc(N4CCOCC4)c4ccn(CC(F)(F)F)c4n3)cc2)cc1	0.934 µM (active)	–
Cc1cnc(NC(=O)c2cc(Oc3cnc(C(=O)N(C)C)nc3)c3cc(C)oc3c2)cn1	–	115%
Cc1ccc(Sc2ccccc2N2CCNCC2)c(C)c1	20.9 µM (active)	–
O=C(Nc1cccc(C(F)(F)F)c1)c1cccc2cc(Oc3cc(CO)ncn3)ccc12	–	146%
CC1(N)CCN(c2cnc(-c3cccc(Cl)c3Cl)c(N)n2)CC1	–	120% [at 15.6 µM]
CC1(C)OC2=C(C(=O)c3ccccc3C2=O)[C@H](NCc2ccccc2)[C@@H]1O	11.8 µM (active)	–
Nc1ncn([C@H]2C[C@H](O)[C@@H](CO)O2)c(=O)n1	0.417 µM (active)	–
N#C/C(=C\c1ccc(O)c(O)c1)C(=O)NCc1ccccc1	5.9 µM (active)	–
O=C(CO)N1CCC(c2[nH]nc(-c3ccc(Cl)cc3)c2-c2ccncn2)CC1	–	129%
C[C@]12CCC3=C4CCC(=O)C=C4CC[C@H]3[C@@H]1CC[C@@]2(O)CC#N	–	101%
CNC(=O)c1c(C)oc2cc(Oc3ncnc4cc(OC)c(OC)cc34)ccc12	–	104%
CN[C@@H](C)C(=O)N[C@H](C(=O)N1CCC[C@H]1C(=O)Nc1snnc1-c1ccccc1)C1CCCCC1	–	66.7%
COc1ccccc1-c1cccc(-c2c(O)c3cc(C#N)c(Cl)cc3[nH]c2=O)c1	–	105%
CC(=O)NCC(=O)N1[C@@H]2CC[C@H]1c1ccc(Nc3ncc(C(F)(F)F)c(NC4CCC4)n3)cc12	14.8 µM (active)	–
N#C/C(=C(/N)Sc1ccc(N)cc1)c1ccccc1C(F)(F)F	7.42 µM (active)	–
